Key:
[1] = molecular target: Sphingosine kinase 1 (Homo sapiens) (UniProt Q9NYA1); conditions: at 1 µM;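 also: mean SPHK1 inhibition value reported from the GSK PKIS kinase panel screen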
[2] = molecular target: T1, Sphingosine kinase 2 (Homo sapiens) (UniProt Q9NRA0); conditions: at 0.1 µM
T1 sequence (whole entry): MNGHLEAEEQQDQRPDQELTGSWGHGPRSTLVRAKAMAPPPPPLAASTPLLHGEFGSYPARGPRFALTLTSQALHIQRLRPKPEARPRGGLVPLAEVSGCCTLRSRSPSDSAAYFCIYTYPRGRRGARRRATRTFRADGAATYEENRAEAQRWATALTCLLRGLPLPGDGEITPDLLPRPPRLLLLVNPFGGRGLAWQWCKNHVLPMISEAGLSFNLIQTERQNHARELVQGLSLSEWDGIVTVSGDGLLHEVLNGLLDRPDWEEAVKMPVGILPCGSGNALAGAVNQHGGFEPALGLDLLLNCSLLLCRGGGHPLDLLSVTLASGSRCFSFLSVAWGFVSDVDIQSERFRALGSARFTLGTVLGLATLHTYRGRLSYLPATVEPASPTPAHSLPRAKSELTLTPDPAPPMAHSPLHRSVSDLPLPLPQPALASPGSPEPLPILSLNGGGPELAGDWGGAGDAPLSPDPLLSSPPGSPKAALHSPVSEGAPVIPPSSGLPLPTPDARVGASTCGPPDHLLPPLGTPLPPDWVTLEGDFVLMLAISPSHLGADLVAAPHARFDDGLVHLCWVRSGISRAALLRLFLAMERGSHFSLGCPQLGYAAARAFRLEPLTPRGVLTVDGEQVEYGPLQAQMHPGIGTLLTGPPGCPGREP

[3] = molecular target: T1, Sphingosine kinase 2 (Homo sapiens); conditions: at 1 µM
[4] = molecular target: Casein kinase II subunit alpha (Homo sapiens) (UniProt P68400); conditions: at 0.1 µM
[5] = molecular target: Casein kinase II subunit alpha (Homo sapiens) (UniProt P68400); conditions: at 1 µM
[6] = molecular target: T2, Inhibitor of nuclear factor kappa-B kinase subunit alpha (Homo sapiens) (UniProt O15111); conditions: at 0.1 µM
T2 sequence (whole entry): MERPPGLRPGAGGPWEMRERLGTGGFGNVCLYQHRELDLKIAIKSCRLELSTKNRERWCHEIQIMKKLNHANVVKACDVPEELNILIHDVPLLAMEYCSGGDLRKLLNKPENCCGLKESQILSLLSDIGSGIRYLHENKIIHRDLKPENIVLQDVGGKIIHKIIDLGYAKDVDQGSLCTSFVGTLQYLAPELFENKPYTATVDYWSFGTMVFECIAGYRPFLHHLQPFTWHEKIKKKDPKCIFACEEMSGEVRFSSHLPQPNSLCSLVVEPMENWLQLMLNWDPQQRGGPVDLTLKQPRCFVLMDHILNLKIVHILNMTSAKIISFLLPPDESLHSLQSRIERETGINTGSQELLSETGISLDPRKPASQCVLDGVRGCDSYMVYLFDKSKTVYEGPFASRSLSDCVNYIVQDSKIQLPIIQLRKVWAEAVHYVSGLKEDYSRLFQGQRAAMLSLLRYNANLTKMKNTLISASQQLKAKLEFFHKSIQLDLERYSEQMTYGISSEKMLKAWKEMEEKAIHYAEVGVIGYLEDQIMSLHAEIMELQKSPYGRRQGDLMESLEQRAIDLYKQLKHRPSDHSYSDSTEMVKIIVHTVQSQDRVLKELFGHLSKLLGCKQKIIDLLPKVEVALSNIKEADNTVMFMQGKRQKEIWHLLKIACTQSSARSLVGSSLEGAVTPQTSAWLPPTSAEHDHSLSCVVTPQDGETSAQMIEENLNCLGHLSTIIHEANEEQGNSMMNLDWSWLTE

[7] = molecular target: T2, Inhibitor of nuclear factor kappa-B kinase subunit alpha (Homo sapiens); conditions: at 1 µM
[8] = molecular target: T3, Inhibitor of nuclear factor kappa-B kinase subunit beta (Homo sapiens) (UniProt O14920); conditions: at 0.1 µM
T3 sequence (whole entry): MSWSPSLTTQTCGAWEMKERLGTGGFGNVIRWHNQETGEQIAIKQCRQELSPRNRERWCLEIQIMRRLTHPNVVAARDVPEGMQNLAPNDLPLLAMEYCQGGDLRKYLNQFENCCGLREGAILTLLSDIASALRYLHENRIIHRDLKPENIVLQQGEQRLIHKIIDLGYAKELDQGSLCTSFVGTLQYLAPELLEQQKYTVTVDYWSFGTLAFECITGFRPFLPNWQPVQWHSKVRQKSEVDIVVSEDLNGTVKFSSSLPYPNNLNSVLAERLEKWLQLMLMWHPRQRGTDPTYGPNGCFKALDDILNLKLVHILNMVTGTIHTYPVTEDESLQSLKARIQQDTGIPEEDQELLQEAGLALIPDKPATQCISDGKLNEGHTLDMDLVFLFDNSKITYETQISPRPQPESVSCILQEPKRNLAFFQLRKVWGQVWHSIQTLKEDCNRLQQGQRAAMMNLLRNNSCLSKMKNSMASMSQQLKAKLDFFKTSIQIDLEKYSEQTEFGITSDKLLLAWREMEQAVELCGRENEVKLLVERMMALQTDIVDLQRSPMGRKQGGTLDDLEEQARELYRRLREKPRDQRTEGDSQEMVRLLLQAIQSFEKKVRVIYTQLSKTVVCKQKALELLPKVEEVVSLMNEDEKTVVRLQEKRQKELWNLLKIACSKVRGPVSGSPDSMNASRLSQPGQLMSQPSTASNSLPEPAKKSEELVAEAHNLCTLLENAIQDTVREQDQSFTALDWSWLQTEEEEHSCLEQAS

[9] = molecular target: T3, Inhibitor of nuclear factor kappa-B kinase subunit beta (Homo sapiens); conditions: at 1 µM
[10] = molecular target: T4, Inhibitor of nuclear factor kappa-B kinase subunit epsilon (Homo sapiens) (UniProt Q14164); conditions: at 0.1 µM
T4 sequence (whole entry): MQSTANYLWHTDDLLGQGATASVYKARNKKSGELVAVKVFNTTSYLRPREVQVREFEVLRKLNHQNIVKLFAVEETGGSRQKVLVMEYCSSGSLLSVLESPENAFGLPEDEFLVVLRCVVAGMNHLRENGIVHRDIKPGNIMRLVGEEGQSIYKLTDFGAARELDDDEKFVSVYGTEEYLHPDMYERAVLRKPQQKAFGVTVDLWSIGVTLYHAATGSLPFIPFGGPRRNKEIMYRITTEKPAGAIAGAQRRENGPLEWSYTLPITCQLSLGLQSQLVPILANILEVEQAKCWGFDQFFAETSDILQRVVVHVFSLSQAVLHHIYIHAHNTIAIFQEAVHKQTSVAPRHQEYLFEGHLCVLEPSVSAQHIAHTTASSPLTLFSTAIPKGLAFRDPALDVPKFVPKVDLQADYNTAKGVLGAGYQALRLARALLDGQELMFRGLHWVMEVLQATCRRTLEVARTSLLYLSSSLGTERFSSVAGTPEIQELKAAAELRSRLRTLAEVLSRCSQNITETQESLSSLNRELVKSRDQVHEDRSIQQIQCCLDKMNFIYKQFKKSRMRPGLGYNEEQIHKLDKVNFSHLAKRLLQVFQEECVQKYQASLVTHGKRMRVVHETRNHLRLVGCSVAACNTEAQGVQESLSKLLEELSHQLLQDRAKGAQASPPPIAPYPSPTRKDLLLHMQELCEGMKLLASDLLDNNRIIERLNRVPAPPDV

[11] = molecular target: T4, Inhibitor of nuclear factor kappa-B kinase subunit epsilon (Homo sapiens); conditions: at 1 µM
[12] = molecular target: T5, Serine/threonine-protein kinase Nek1 (Homo sapiens) (UniProt Q96PY6); conditions: at 0.1 µM
T5 sequence (whole entry): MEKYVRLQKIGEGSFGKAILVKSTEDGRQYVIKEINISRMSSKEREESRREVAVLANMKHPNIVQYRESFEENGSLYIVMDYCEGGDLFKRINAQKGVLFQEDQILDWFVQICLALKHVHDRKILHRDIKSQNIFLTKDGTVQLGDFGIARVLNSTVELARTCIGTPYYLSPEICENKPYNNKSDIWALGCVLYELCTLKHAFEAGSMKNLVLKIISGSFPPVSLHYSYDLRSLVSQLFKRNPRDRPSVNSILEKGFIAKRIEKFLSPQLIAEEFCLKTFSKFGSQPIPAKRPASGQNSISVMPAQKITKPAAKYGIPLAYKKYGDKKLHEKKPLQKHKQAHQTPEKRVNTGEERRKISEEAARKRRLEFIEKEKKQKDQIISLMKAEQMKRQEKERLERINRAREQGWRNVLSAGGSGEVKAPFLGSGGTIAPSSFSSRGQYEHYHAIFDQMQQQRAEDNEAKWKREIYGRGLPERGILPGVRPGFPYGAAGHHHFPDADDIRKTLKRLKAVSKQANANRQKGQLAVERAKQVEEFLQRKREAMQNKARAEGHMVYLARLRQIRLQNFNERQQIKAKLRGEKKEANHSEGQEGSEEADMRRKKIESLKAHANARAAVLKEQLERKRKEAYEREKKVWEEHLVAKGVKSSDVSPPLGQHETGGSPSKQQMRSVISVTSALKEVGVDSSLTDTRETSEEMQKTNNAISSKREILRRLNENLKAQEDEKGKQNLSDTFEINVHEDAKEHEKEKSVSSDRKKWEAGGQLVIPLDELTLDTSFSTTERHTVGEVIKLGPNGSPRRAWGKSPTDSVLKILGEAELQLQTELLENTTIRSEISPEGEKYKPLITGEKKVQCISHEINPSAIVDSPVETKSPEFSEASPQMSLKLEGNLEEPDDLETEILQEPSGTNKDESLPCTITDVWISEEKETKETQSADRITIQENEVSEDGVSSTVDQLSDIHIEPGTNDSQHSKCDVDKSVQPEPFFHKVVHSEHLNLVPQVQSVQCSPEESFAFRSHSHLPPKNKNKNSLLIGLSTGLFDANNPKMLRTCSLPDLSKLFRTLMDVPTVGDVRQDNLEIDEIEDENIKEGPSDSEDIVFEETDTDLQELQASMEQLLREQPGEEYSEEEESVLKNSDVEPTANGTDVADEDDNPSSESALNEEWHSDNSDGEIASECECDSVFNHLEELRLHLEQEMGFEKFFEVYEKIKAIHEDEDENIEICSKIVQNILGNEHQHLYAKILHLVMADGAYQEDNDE

[13] = molecular target: T5, Serine/threonine-protein kinase Nek1 (Homo sapiens); conditions: at 1 µM
[14] = molecular target: T6, Serine/threonine-protein kinase Nek2 (Homo sapiens) (UniProt P51955); conditions: at 0.1 µM
T6 sequence (whole entry): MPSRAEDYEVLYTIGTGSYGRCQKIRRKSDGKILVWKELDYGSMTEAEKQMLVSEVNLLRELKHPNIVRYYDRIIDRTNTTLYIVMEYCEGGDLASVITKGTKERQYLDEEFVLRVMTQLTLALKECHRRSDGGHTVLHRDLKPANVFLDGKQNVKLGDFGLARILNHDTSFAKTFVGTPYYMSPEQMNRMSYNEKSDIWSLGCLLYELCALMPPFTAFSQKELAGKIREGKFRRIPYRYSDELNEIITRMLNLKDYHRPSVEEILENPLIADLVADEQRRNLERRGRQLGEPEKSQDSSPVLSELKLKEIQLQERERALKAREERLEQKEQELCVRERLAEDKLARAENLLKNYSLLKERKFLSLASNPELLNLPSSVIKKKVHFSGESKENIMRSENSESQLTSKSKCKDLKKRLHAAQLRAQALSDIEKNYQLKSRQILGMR

[15] = molecular target: T6, Serine/threonine-protein kinase Nek2 (Homo sapiens); conditions: at 1 µM
[16] = molecular target: Serine/threonine-protein kinase Nek6 (Homo sapiens) (UniProt Q9HC98); conditions: at 0.1 µM
[17] = molecular target: Serine/threonine-protein kinase Nek6 (Homo sapiens) (UniProt Q9HC98); conditions: at 1 µM
[18] = molecular target: Serine/threonine-protein kinase Nek7 (Homo sapiens) (UniProt Q8TDX7); conditions: at 0.1 µM
[19] = molecular target: Serine/threonine-protein kinase Nek7 (Homo sapiens) (UniProt Q8TDX7); conditions: at 1 µM
[20] = molecular target: T7, Serine/threonine-protein kinase Nek9 (Homo sapiens) (UniProt Q8TD19); conditions: at 0.1 µM;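 also: reported value is the mean percent inhibition of NEK9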
T7 sequence (whole entry): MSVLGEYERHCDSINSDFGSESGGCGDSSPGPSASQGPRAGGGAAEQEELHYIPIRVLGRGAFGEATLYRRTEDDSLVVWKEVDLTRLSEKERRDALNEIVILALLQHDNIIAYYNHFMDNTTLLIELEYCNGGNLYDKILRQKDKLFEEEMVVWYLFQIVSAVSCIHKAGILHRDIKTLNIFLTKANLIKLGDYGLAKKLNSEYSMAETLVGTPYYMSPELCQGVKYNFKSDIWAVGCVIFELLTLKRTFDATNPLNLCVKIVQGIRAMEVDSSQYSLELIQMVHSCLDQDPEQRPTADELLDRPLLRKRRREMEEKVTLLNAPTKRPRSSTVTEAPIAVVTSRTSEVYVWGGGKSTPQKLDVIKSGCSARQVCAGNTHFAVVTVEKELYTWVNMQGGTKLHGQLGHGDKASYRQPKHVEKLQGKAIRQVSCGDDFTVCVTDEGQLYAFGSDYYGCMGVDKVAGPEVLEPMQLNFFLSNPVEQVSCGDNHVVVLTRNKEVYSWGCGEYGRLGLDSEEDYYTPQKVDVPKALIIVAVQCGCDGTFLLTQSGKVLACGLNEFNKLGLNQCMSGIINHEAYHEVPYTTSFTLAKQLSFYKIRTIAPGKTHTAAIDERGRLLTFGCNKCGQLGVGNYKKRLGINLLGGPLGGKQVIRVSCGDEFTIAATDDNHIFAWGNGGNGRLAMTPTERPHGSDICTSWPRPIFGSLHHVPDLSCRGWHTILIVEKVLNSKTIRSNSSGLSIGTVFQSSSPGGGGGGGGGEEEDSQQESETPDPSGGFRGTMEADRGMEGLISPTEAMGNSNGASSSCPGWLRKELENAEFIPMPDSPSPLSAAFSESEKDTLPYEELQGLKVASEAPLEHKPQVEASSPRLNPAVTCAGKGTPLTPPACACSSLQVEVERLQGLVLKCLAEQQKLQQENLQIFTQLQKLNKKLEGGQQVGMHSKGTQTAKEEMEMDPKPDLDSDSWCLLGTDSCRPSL

Sequence of Casein kinase II subunit alpha (Homo sapiens) (P68400 whole entry, looked up): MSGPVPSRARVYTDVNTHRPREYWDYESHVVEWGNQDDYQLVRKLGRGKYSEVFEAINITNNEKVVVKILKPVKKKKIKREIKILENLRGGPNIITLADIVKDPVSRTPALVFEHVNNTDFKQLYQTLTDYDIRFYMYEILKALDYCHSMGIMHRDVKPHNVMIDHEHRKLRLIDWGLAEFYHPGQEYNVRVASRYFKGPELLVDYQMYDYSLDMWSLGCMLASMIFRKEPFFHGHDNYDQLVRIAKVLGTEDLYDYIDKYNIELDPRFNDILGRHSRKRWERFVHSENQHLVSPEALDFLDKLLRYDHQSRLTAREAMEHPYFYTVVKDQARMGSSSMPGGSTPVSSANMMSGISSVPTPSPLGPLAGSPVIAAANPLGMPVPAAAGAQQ
Sequence of Serine/threonine-protein kinase Nek7 (Homo sapiens) (Q8TDX7 whole entry, looked up): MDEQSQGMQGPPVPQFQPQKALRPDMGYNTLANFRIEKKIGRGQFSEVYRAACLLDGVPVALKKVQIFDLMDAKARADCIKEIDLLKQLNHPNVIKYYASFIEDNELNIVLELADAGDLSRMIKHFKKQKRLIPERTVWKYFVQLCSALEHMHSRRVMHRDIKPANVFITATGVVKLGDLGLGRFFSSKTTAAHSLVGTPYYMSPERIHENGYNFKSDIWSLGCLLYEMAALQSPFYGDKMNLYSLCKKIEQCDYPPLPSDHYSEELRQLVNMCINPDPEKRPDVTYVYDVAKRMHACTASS
Sequence of Serine/threonine-protein kinase Nek6 (Homo sapiens) (Q9HC98 whole entry): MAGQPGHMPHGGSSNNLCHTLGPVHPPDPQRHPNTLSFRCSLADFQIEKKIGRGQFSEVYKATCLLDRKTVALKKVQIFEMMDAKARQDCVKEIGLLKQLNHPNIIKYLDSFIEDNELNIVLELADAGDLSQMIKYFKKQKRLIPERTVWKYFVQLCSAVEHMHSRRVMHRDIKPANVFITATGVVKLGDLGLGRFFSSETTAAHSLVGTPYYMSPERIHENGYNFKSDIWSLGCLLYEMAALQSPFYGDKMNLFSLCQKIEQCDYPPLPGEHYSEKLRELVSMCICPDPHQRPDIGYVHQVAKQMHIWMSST
Sequence of Sphingosine kinase 1 (Homo sapiens) (Q9NYA1 whole entry): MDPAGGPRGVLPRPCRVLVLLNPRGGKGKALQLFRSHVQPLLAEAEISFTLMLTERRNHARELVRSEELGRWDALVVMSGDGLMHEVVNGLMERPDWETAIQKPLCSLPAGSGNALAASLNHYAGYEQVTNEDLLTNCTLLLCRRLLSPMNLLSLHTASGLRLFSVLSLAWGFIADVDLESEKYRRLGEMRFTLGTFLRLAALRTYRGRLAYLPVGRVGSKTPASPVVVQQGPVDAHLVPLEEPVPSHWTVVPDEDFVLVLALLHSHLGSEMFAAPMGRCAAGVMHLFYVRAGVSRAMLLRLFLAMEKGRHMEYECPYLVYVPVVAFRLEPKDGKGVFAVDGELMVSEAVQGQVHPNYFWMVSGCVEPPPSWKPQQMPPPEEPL

Compound	inhibition [1] [%]	inhibition [2] [%]	inhibition [3] [%]	inhibition [4] [%]	inhibition [5] [%]	inhibition [6] [%]	inhibition [7] [%]	inhibition [8] [%]	inhibition [9] [%]	inhibition [10] [%]	inhibition [11] [%]	inhibition [12] [%]	inhibition [13] [%]	inhibition [14] [%]	inhibition [15] [%]	inhibition [16] [%]	inhibition [17] [%]	inhibition [18] [%]	inhibition [19] [%]	inhibition [20] [%]
c1ccc(Nc2ncc(-c3ccccc3)o2)cc1	5.25	0.84	7.14	8.1	4.81	4.42	6.78	5.92	7.79	3.13	8.49	2.71	2.57	5.93	0.59	1.04	0.47	3.1	9.54	12.2
NS(=O)(=O)c1cccc(-c2cc3ccncc3cc2OCc2ccccc2)c1	0.02	-1.2	0.96	1.61	-1.22	8.21	10.9	7.94	10.7	4.52	5.04	2.64	2.55	5.53	6.81	0.87	-0.35	5.92	3.78	2.36
